The record followed here is article PMC5540273 (PLoS ONE, 2017).

Common to all, as to conditions: concentration: 1 μM, replicates: in singlicate; n = 1
In experiment [1] the test system is FGFR1.
Experiment [2] concerns FGFR2.
Experiment [3] deals with FGFR3.
For experiment [4], the system named is FGFR4.
The test system of experiment [5] is FGR.
The test system of experiment [6] is FLT1.
Experiment [7] relates to FLT3-autoinhibited.
Experiment [8] deals with FLT3.
For experiment [9], the system named is FLT4.
The subject of experiment [10] is FRK.
For experiment [11], the system named is FYN.
Experiment [12] has as its system GAK.
Experiment [13] deals with T1, GCN2(Kin.Dom.2,S808G).
T1 construct: gene EIF2AK4

In experiment [14] the test system is GRK1.
In experiment [15] the test system is T2, GRK2.
T2 construct: gene ADRBK1

Experiment [16] has as its system T3, GRK3.
T3 construct: gene ADRBK2

The subject of experiment [17] is GRK4.
In experiment [18] the test system is GRK7.
Experiment [19] has as its system GSK3A.
Experiment [20] has as its system GSK3B.
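Further: KINOMEscan kinase panel screen.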

For `CN(C)S(=O)(=O)c1cc(-c2ccc3nccc(-c4cccc(S(N)(=O)=O)c4)c3c2)cnc1N` [GSK1669921], the “%Inh” value in experiment [1] was found to be 0%; in [2], 22%; in experiment [3], 26%; in experiment [4], 13%; in [5], 22%; in experiment [6], 25%. The “%Inh” value in [7] is recorded as 19%; in experiment [8], 1%; in experiment [9] it was 1%; in [10], 7%; in experiment [11], 28%; in experiment [12], 28%. In addition, the “%Inh” value amounted to 0% in experiment [13]; 5% in [14]; 0% in experiment [15]; 0% in experiment [16]; 12% in [17]; 8% in experiment [18]. Further, the entries for the “%Inh” value in experiment [19] and in [20] were 0% and 3%, respectively.
`COc1cc(Nc2nccc(-c3c(-c4cccc(NC(=O)c5c(F)cccc5F)c4)nn4ccccc34)n2)cc(OC)c1OC` [GSK323521]: the “%Inh” value in experiment [1] is 17%; in experiment [2] it was 0%; in experiment [3], 12%; in experiment [4] it was 0%; in [5], 27%; in [6], 41%. In addition, the “%Inh” value turned out to be 0% in [7]; 98.4% in experiment [8]; 20% in experiment [9]; 11% in experiment [10]; 23% in [11]; 28% in experiment [12]. The “%Inh” value in experiment [13] was found to be 29%; in [14] it was 13%; in [15] it was 0%; in experiment [16], 0%; in [17], 16%; in experiment [18] it was 0%. Besides, the “%Inh” value in experiment [19] was determined as 0%; in experiment [20], 23%.
For `CN1CCN(CCCNc2nccc(-c3c(-c4ccc(F)cc4)nn4cc(C(F)(F)F)ccc34)n2)CC1` [GW621581], the “%Inh” value in [1] is 25%; in experiment [2], 0%; in experiment [3] it was 0%; in experiment [4], 0%; in experiment [5], 6%; in [6], 33%. The “%Inh” value is on record as 0% in [7]; 0% in [8]; 16% in [9]; 5% in experiment [10]; 0% in [11]; 78% in experiment [12]. Besides, the “%Inh” value came to 4% in [13]; 0% in experiment [14]; 4% in experiment [15]; 0% in experiment [16]; 8% in [17]; 0% in experiment [18]. In addition, the “%Inh” value came to 25% in experiment [19] and 3% in [20].
On to `COc1cccc(C(=O)Nc2cccc(Oc3ccc4nc(NC(=O)C5CC5)cn4n3)c2)c1`, for which the “%Inh” value in [1] was determined as 22%; in experiment [2], 88%; in experiment [3] it was 41%; in [4] it was 48%; in experiment [5], 98%; in experiment [6], 99.9%. The “%Inh” value turned out to be 24% in experiment [7]; 89% in experiment [8]; 100% in experiment [9]; 94.9% in [10]; 84% in experiment [11]; 33% in experiment [12]. The “%Inh” value in experiment [13] is listed as 22%; in experiment [14] it was 17%; in [15] it was 0%; in experiment [16] it was 0%; in experiment [17], 0%; in experiment [18], 0%. Besides, the “%Inh” value in experiment [19] is 8%; in experiment [20], 10%.
Turning to `O=C(Nc1cccc(-c2nn3ccccc3c2-c2ccnc(Nc3cccc(F)c3)n2)c1)c1c(F)ccc(F)c1Cl` [GSK357952], the “%Inh” value came to 14% in experiment [1]; 0% in [2]; 19% in [3]; 0% in experiment [4]; 97.1% in experiment [5]; 89% in experiment [6]. Further, the “%Inh” value in experiment [7] is recorded as 15%; in [8], 51%; in experiment [9] it was 38%; in experiment [10], 76%; in experiment [11], 66%; in [12], 14%. Also, the “%Inh” value is on record as 1% in experiment [13]; 5% in [14]; 0% in experiment [15]; 0% in [16]; 5% in [17]; 0% in [18]. Besides, the “%Inh” value worked out at 0% in experiment [19] and 6% in experiment [20].
Turning to `Cl.c1ccc(-c2ccc3c(Nc4ccc5[nH]ncc5c4)ccnc3c2)nc1` [GW440137], the “%Inh” value in experiment [1] is listed as 14%; in experiment [2], 0%; in [3], 11%; in experiment [4], 0%; in experiment [5], 30%; in experiment [6], 62%. Also, the “%Inh” value in [7] is on record as 2%; in experiment [8] it was 0%; in [9] it was 39%; in experiment [10], 0%; in [11], 50%; in experiment [12], 68%. The “%Inh” value in experiment [13] is 0%; in experiment [14], 0%; in experiment [15], 0%; in experiment [16] it was 22%; in [17] it was 0%; in experiment [18], 0%. The results for the “%Inh” value in experiment [19] and in experiment [20] were 16% and 17%, respectively.
Regarding `O=C(Nc1cccc(-c2nn3ncccc3c2-c2ccnc(Nc3ccccc3)n2)c1)c1c(F)cccc1F` [GSK198271], the “%Inh” value in experiment [1] is listed as 0%; in experiment [2], 7%; in experiment [3] it was 3%; in experiment [4] it was 14%; in experiment [5], 97.2%; in experiment [6], 98.4%. Besides, the “%Inh” value in experiment [7] is listed as 0%; in experiment [8], 72%; in experiment [9], 77%; in experiment [10], 89%; in [11], 85%; in experiment [12], 31%. The “%Inh” value in experiment [13] amounted to 33%; in [14], 0%; in [15] it was 0%; in experiment [16] it was 0%; in experiment [17], 1%; in experiment [18] it was 0%. In addition, the “%Inh” value in [19] came to 16%; in [20], 14%.
For `O=C(Nc1ccccc1F)NC1CCN(c2ccnc(Nc3ccc(F)cc3)n2)CC1` [GSK1379800], the “%Inh” value in experiment [1] is reported as 0%; in [2], 0%; in [3], 0%; in experiment [4], 2%; in experiment [5], 18%; in [6] it was 29%. Further, the “%Inh” value was 0% in experiment [7]; 0% in experiment [8]; 0% in experiment [9]; 0% in experiment [10]; 8% in experiment [11]; 0% in experiment [12]. Besides, the “%Inh” value in experiment [13], in experiment [14], in [15], in experiment [16], in experiment [17] and in [18] was 0% in each case. Further, the “%Inh” value in [19] came out at 5%; in experiment [20], 12%.
With `O=c1[nH]cc(-c2ccc(N3CCOCC3)cc2)c2sc(-c3cn[nH]c3)cc12` [GSK2276055], the “%Inh” value in experiment [1] was found to be 0%; in [2], 0%; in experiment [3] it was 21%; in experiment [4] it was 0%; in [5], 0%; in experiment [6] it was 0%. In addition, the “%Inh” value in [7] came to 11%; in experiment [8], 0%; in [9], 0%; in [10], 0%; in experiment [11], 31%; in experiment [12], 34%. Besides, the “%Inh” value in experiment [13] is given as 0%; in experiment [14], 14%; in experiment [15] it was 9%; in experiment [16], 0%; in experiment [17], 0%; in [18] it was 0%. Moreover, the “%Inh” value in experiment [19] was found to be 97.7%; in [20], 77%.
Take `CCCCc1nn2ncccc2c1-c1ccnc(Nc2ccc(N3CCN(C)CC3)cc2)n1` [GW684941]: the “%Inh” value came out at 97.9% in experiment [1]; 96.9% in [2]; 89% in experiment [3]; 68% in experiment [4]; 91.9% in experiment [5]; 98% in experiment [6]. For the same compound, the “%Inh” value in [7] turned out to be 93.3%; in experiment [8] it was 99.5%; in [9], 95.6%; in experiment [10] it was 95%; in experiment [11], 58%; in [12] it was 91.7%. Further, the “%Inh” value is 93% in experiment [13]; 0% in [14]; 0% in experiment [15]; 62% in experiment [16]; 16% in experiment [17]; 0% in experiment [18]. Further, the results for the “%Inh” value in experiment [19] and in experiment [20] were 7% and 5%, respectively.
